What is called inhibition is the relative decrease from the control value, in per cent.

Molecules are shown by their SMILES. The campaign covered roughly 60,000 compounds. About 210 (0.35%) were called active. This is one part of a sample in which actives are shown more often than they occur.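 How the source made its calls: active means inhibition above the screen-wide mean inhibition plus 3 SD (cut at about 18% in these data); inactive means the rest.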

This assay deals with Rho-associated protein kinase 2 (Homo sapiens) (UniProt O75116). Description: ROCK2 enzymatic activity blockers – biochemical, high-throughput, luminescence, primary screen (AID 604).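 Further: plate controls were DMSO wells for no effect and Y-27632 control wells after no-enzyme background subtraction for full effect.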 To be noted: purified ROCK2, Kinase-Glo ATP depletion luminescence; at 6 µM; active compounds read high. (Kinase-Glo measures the ATP left after a reaction by luminescence.)
Sequence of Rho-associated protein kinase 2 (Homo sapiens) (O75116 whole entry, looked up): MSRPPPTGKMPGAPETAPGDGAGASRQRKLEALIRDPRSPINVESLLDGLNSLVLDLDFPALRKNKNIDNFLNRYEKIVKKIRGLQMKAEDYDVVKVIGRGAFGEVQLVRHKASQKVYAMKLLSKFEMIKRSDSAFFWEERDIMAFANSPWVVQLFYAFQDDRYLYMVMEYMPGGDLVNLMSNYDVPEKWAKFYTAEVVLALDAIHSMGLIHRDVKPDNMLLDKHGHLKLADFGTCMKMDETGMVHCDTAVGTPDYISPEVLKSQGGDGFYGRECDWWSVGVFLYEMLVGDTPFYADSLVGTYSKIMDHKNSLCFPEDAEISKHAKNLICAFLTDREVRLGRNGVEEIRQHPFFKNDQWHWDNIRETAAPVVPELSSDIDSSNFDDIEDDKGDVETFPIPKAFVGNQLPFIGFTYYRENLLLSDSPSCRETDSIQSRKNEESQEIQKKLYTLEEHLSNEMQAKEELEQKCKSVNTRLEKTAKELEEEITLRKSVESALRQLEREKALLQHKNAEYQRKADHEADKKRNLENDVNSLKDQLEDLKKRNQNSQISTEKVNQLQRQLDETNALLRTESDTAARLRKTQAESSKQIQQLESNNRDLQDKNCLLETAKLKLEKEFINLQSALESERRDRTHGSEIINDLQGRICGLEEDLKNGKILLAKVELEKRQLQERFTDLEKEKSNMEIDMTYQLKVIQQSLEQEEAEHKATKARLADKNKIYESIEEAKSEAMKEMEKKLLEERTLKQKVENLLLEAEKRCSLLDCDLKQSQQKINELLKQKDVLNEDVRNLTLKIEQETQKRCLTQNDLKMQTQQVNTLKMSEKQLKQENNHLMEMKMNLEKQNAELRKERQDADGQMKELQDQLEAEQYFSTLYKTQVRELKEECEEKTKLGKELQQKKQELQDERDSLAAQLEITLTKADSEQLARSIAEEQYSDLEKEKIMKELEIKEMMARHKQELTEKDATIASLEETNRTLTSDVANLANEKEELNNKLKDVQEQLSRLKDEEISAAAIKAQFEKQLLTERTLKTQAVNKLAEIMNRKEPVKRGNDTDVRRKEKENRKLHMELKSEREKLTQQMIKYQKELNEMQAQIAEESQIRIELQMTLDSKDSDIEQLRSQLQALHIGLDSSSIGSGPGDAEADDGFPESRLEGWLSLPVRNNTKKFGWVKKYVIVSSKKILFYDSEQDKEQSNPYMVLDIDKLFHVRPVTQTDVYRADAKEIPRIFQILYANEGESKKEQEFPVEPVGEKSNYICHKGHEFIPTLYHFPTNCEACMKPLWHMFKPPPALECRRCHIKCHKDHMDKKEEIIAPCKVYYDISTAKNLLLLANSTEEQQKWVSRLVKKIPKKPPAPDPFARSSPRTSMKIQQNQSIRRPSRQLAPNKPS
On to `O=C1C=C(NCCNc2c(F)c(F)c(CO)c(F)c2F)CCC1`, for which the inhibition was 1.5% (inactive). Next, `O=C(c1cccs1)N(C(=O)c1cccs1)c1ccccn1`: 3.6% (inactive); `COc1ccccc1N(CC(=O)N1CCCCC1)S(=O)(=O)c1ccccc1`: 5.5% (inactive). Turning to `CC1CCCN(c2ccc(C(=O)NCCc3ccccc3)cn2)C1` (stereo unspecified), the inhibition was 7.3% (inactive). With `O=C(c1ccco1)N1CCN(C(=O)C2c3ccccc3Oc3ccccc32)CC1` the figure was -3.5% (inactive). With `COc1cc(N=Cc2c(O)[nH]c3ccccc23)cc(OC)c1OC` the figure was 58.4% (active). With `O=C(c1ccco1)N1CCN(C(=O)c2ccc(COc3ccc(F)cc3)o2)CC1` the figure was -1.9% (inactive); with `COc1cccc(N(CC(=O)Nc2cccc(F)c2)S(C)(=O)=O)c1`, -1.3% (inactive). `CN(C)Cc1c(O)ccc2occ(C(O)c3ccccc3)c12` (stereo unspecified): the inhibition was 2% (inactive). As for `O=C(CC1N=C2c3ccccc3N=C(SCc3ccccc3Cl)N2C1=O)NCc1ccco1` (stereo unspecified), the inhibition was 2.8% (inactive). With `Cn1c(=O)c2c(n(Cc3ccccc3)c1=O)NC(=O)C2CC(=O)N1CCc2ccccc2C1` (stereo unspecified) the figure was 6.4% (inactive). With `O=C(Nc1ccn(Cc2ccc(F)cc2)n1)c1ccncc1` the figure was 18.1% (inactive). With `CC(C)C1Cc2c(sc3c2c(=O)n(-c2ccccc2)c2nncn32)CO1` (stereo unspecified) the figure was 5.5% (inactive); with `O=C1CCCC2=C1C(c1cccs1)n1nc(SCc3ccccc3)nc1N2` (stereo unspecified), 2% (inactive).

In the case of `COc1cccc(-c2nn(C)c3sc(C(=O)N4CCN(c5ccccc5)CC4)cc23)c1`, the inhibition is 6.1% (inactive). Next, `CC(=C1C(=O)c2ccccc2C1=O)N1CCN(c2ccccn2)CC1`: 7.8% (inactive); `Cc1cc(C(=O)CC#N)c(C)n1CC(F)(F)F`: 3.3% (inactive); `CCOC(=O)c1csc(NC(=O)c2ccc(S(=O)(=O)N3CCCC3)cc2)n1`: -1.1% (inactive).

As for `O=c1c(-c2ccc3c(c2)OCCO3)c(C(F)(F)F)oc2cc(O)cc(O)c12`, the inhibition is -3.1% (inactive).

With `COc1ccccc1NC1=NC2(CCCC2)N=C(N)N1`, the inhibition is -2% (inactive). Take `CCOC(=O)NC(C(F)(F)F)(C(F)(F)F)P(=O)(c1ccccc1)c1ccccc1`: the inhibition was 3.9% (inactive). Regarding `C=CCn1cnc2scc(-c3ccccc3)c2c1=O`, the inhibition was 1.2% (inactive). For the compound `Cc1occc1C(=O)N1CCCc2ccccc21`, the inhibition is 1% (inactive). `CCOc1ccccc1N(CC(=O)NC1CCCCC1)C(=O)CCCC(=O)Nc1ccccn1`: the inhibition was 4.8% (inactive). Next, `O=C(Nc1ccccc1F)c1cc(S(=O)(=O)N2CCCCC2)cs1`: 9.5% (inactive); `O=C(c1ccc(S(=O)(=O)N2CCOCC2)cc1)N1CCN(c2ccccc2)CC1`: 2.3% (inactive).

Values taken from PubChem BioAssay AID604 (The Scripps Research Institute Molecular Screening Center, 2007).
